The supplement of paper PMC6853941
Counter-ions that a name gives are not always drawn. A number with no mark means an inactive call.

These compounds were tested on MCF10A (assay: perturbation Mahalanobis distance of morphological profile vs DMSO controls (Mahalanobis distance (SD units)); higher = stronger morphological change, active = 7 or more). Conditions: screen batch: Batch1_Mahalanobis_Distance; 72 h.
Procedure: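 MCF10A cells were seeded onto drugs dispensed acoustically into 384-well plates, using one dose per drug chosen from its human peak plasma concentration, and incubated for 72 h at 37 °C. Cells were stained for DNA, tubulin and mitochondria and imaged; 78 CellProfiler features were extracted, plate-normalised and compared with DMSO wells.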
`Nc1nc(N)c2nc(-c3ccccc3)c(N)nc2n1` [Triamterene] (2 µM) was tested, and the “perturbation Mahalanobis distance” value was 3.18. `O=C1C(=O)c2ccccc2C(O)=C1C1CCC(c2ccc(Cl)cc2)CC1` (stereo not given) [Atovaquone] (37.9 µM) was tested, and the “perturbation Mahalanobis distance” value was 3.34. With `CCC(C)n1ncn(-c2ccc(N3CCN(c4ccc(OC[C@H]5CO[C@](Cn6cncn6)(c6ccc(Cl)cc6Cl)O5)cc4)CC3)cc2)c1=O` (stereo not given in full) [Itraconazole] (14.2 µM) the “perturbation Mahalanobis distance” value was 2.19. In the case of `CC(=O)O.C[C@H](N)C(=O)O.NCCCC[C@H](N)C(=O)O.N[C@@H](CCC(=O)O)C(=O)O.N[C@@H](Cc1ccc(O)cc1)C(=O)O` [Glatiramer Acetate] (50 µM), the “perturbation Mahalanobis distance” value is reported as 2.19. For `OC(CCCN1CCCCC1)(c1ccccc1)c1ccccc1` [Diphenidol] (2.6 µM), the “perturbation Mahalanobis distance” value was 2.49. For `C[C@@H](NCCCc1cccc(C(F)(F)F)c1)c1cccc2ccccc12` [Cinacalcet] (0.4 µM), the “perturbation Mahalanobis distance” value was 2.7. With `CN1C(=O)CC(c2ccccc2)C1=O` (stereo not given) [Phensuximide] (52.9 µM) the “perturbation Mahalanobis distance” value was 3.2. With `NC12CC3CC(CC(C3)C1)C2` [Amantadine] (19.85 µM) the “perturbation Mahalanobis distance” value was 2.66. With `c1ccc([C@H]2CN3CCSC3=N2)cc1` [Levamisole] (11.7 µM) the “perturbation Mahalanobis distance” value was 2.32. In the case of `Nc1nnc(-c2cccc(Cl)c2Cl)c(N)n1` [Lamotrigine] (54.6 µM), the “perturbation Mahalanobis distance” value is reported as 2.15. For `CC[N+](C)(C)Cc1ccccc1Br` [Bretylium Tosylate] (84.1 µM), the “perturbation Mahalanobis distance” value was 2.48. For `Nc1ccn([C@H]2CC[C@@H](CO)O2)c(=O)n1` [Zalcitabine] (2.4 µM), the “perturbation Mahalanobis distance” value was 2.44. With `CCCCN(CCCC)CCC(O)c1cc2c(Cl)cc(Cl)cc2c2cc(C(F)(F)F)ccc12` (stereo not given) [Halofantrine] (63.9 µM) the “perturbation Mahalanobis distance” value was 7.37 (active). With `CC(=O)NO` [Acetohydroxamic Acid] (523.5 µM) the “perturbation Mahalanobis distance” value was 4.11. `C#C[C@]1(O)CC[C@H]2[C@@H]3CCC4=CC(=O)CC[C@@H]4[C@H]3CC[C@@]21CC` [Levonorgestrel] (0.24 µM) was tested, and the “perturbation Mahalanobis distance” value was 3.22. For `CCN(CC)C(=S)S` [Sodium Diethyldithiocarbamate Trihydrate] (10 µM), the “perturbation Mahalanobis distance” value was 3.67. With `CCCCC(F)(F)[C@@]1(O)CC[C@H]2[C@@H](CC(=O)[C@@H]2CCCCCCC(=O)O)O1` [Lubiprostone] (64 µM) the “perturbation Mahalanobis distance” value was 2.4. With `C[C@H]1O[C@H](O[C@H]2[C@H](O)[C@@H](O)[C@@H](O[C@H]3[C@H](O)[C@@H](O)C(O)O[C@@H]3CO)O[C@@H]2CO)[C@H](O)[C@@H](O)[C@@H]1N[C@H]1C=C(CO)[C@@H](O)[C@H](O)[C@H]1O` (stereo not given in full) [Acarbose] (2.2 µM) the “perturbation Mahalanobis distance” value was 2.5. In the case of `Nc1nc2ccc(OC(F)(F)F)cc2s1` [Riluzole] (4.3 µM), the “perturbation Mahalanobis distance” value is reported as 2.51. For `CCN(CC)Cc1cc(Nc2ccnc3cc(Cl)ccc23)ccc1O` [Amodiaquine] (0.7 µM), the “perturbation Mahalanobis distance” value was 2.08.

Same assay, conditions: screen batch: Batch2_Mahalanobis_Distance; 72 h
`Nc1nc(N)c2nc(-c3ccccc3)c(N)nc2n1` [Triamterene] (2 µM) was tested, and the “perturbation Mahalanobis distance” value was 4.38. `O=C1C(=O)c2ccccc2C(O)=C1C1CCC(c2ccc(Cl)cc2)CC1` (stereo not given) [Atovaquone] (37.9 µM) was tested, and the “perturbation Mahalanobis distance” value was 1.78. With `CCC(C)n1ncn(-c2ccc(N3CCN(c4ccc(OC[C@H]5CO[C@](Cn6cncn6)(c6ccc(Cl)cc6Cl)O5)cc4)CC3)cc2)c1=O` (stereo not given in full) [Itraconazole] (14.2 µM) the “perturbation Mahalanobis distance” value was 2.7. `CC(=O)O.C[C@H](N)C(=O)O.NCCCC[C@H](N)C(=O)O.N[C@@H](CCC(=O)O)C(=O)O.N[C@@H](Cc1ccc(O)cc1)C(=O)O` [Glatiramer Acetate] (50 µM) was tested, and the “perturbation Mahalanobis distance” value was 2.3. With `OC(CCCN1CCCCC1)(c1ccccc1)c1ccccc1` [Diphenidol] (2.6 µM) the “perturbation Mahalanobis distance” value was 3.04. In the case of `C[C@@H](NCCCc1cccc(C(F)(F)F)c1)c1cccc2ccccc12` [Cinacalcet] (0.4 µM), the “perturbation Mahalanobis distance” value is reported as 2.58. With `CN1C(=O)CC(c2ccccc2)C1=O` (stereo not given) [Phensuximide] (52.9 µM) the “perturbation Mahalanobis distance” value was 2.78. With `NC12CC3CC(CC(C3)C1)C2` [Amantadine] (19.85 µM) the “perturbation Mahalanobis distance” value was 3.87. `c1ccc([C@H]2CN3CCSC3=N2)cc1` [Levamisole] (11.7 µM) was tested, and the “perturbation Mahalanobis distance” value was 2.52. In the case of `Nc1nnc(-c2cccc(Cl)c2Cl)c(N)n1` [Lamotrigine] (54.6 µM), the “perturbation Mahalanobis distance” value is reported as 2.9. In the case of `CC[N+](C)(C)Cc1ccccc1Br` [Bretylium Tosylate] (84.1 µM), the “perturbation Mahalanobis distance” value is reported as 2.83. `Nc1ccn([C@H]2CC[C@@H](CO)O2)c(=O)n1` [Zalcitabine] (2.4 µM) was tested, and the “perturbation Mahalanobis distance” value was 3.2. In the case of `CCCCN(CCCC)CCC(O)c1cc2c(Cl)cc(Cl)cc2c2cc(C(F)(F)F)ccc12` (stereo not given) [Halofantrine] (63.9 µM), the “perturbation Mahalanobis distance” value is reported as 2.57. With `CC(=O)NO` [Acetohydroxamic Acid] (523.5 µM) the “perturbation Mahalanobis distance” value was 4.24. For `C#C[C@]1(O)CC[C@H]2[C@@H]3CCC4=CC(=O)CC[C@@H]4[C@H]3CC[C@@]21CC` [Levonorgestrel] (0.24 µM), the “perturbation Mahalanobis distance” value was 2.71. With `CCN(CC)C(=S)S` [Sodium Diethyldithiocarbamate Trihydrate] (10 µM) the “perturbation Mahalanobis distance” value was 3.24. `CCCCC(F)(F)[C@@]1(O)CC[C@H]2[C@@H](CC(=O)[C@@H]2CCCCCCC(=O)O)O1` [Lubiprostone] (64 µM) was tested, and the “perturbation Mahalanobis distance” value was 2.48. For `C[C@H]1O[C@H](O[C@H]2[C@H](O)[C@@H](O)[C@@H](O[C@H]3[C@H](O)[C@@H](O)C(O)O[C@@H]3CO)O[C@@H]2CO)[C@H](O)[C@@H](O)[C@@H]1N[C@H]1C=C(CO)[C@@H](O)[C@H](O)[C@H]1O` (stereo not given in full) [Acarbose] (2.2 µM), the “perturbation Mahalanobis distance” value was 3.14. With `Nc1nc2ccc(OC(F)(F)F)cc2s1` [Riluzole] (4.3 µM) the “perturbation Mahalanobis distance” value was 3.82. For `CCN(CC)Cc1cc(Nc2ccnc3cc(Cl)ccc23)ccc1O` [Amodiaquine] (0.7 µM), the “perturbation Mahalanobis distance” value was 2.97.
